Experimental data taken from PubChem BioAssay (NCATS).
“And” between values parts separate entries of the source, which are not always exact repeats. Equal entries are not always repeated. A number with no mark means an inactive call. Inconclusive results are not listed. The source made the active and inactive calls. Unless noted, calls come from the whole dose curve; as a rule, active = well fitted inhibition curve with a large enough effect; inconclusive = small, poorly fitted or top-dose-only effect; inactive = flat fitted curve, though single readings scatter.

Test system: astro (control astrocytes)
Assay: Drug repurposing screens with cells derived from glioblastoma tumor samples (AID 1345199); note: nearly all actives have a fitted effect of over 40% in size; note: potency is the fitted concentration of half-maximal effect; for activity, negative = cell killing: % is set by controls: 0 for no effect and ±100 for the full control effect
Conditions: viability, ATP luminescence, 48 h; series mostly up to 45.9 µM; activity, negative = cell killing: at the top concentration
In short: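 Primary testing used CD133+ neurospheres from four GBM patients, seven concentrations, 48 h exposure and ATP-based viability; confirmation added three slower-growing patient lines.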

Row | Compound | Potency | activity, negative = cell killing
1 | Cc1c(C)c2c(c(C)c1O)CC[C@@](C)(CCC[C@H](C)CCC[C@H](C)CCCC(C)C)O2 | inactive | 
2 | C[C@]12CCC(=O)C=C1CC[C@@H]1[C@@H]2[C@@H](O)C[C@@]2(C)[C@H]1CC[C@]2(O)C(=O)COP(=O)(O)O |  | -7.9%
3 | CC1(C)S[C@@H]2[C@H](NC(=O)[C@@H](NC(=O)N3CCNC3=O)c3ccccc3)C(=O)N2[C@H]1C(=O)O |  | -5.17% [at 21.2 µM]
4 | Nc1ncnc2c1ncn2[C@@H]1O[C@H](COP(=O)(O)OP(=O)(O)OP(=O)(O)O)[C@@H](O)[C@H]1O |  | 17%
5 | C[C@@H]1[C@H](O)[C@@H](C)/C=C/C=C\C=C\C=C\C=C\C=C\C=C\[C@H](O[C@@H]2O[C@H](C)[C@@H](O)[C@H](N)[C@@H]2O)C[C@@H]2O[C@](O)(C[C@@H](O)C[C@@H](O)[C@H](O)CC[C@@H](O)C[C@@H](O)CC(=O)O[C@H]1C)C[C@H](O)[C@H]2C(=O)O (stereo in doubt) |  | -7.61%
6 | CCCCCCCC(=O)O |  | -23%
7 | CC1(C)S[C@@H]2[C@H](NC(=O)C(N)c3ccccc3)C(=O)N2[C@H]1C(=O)OC1OC(=O)c2ccccc21 (stereo not given in full) |  | -8.29% [at 21.2 µM]
8 | CC1=CCC(C(C)(C)O)CC1 (stereo not given) |  | -8.34%
9 | CC(O)CO (stereo not given) |  | -11.2%
10 | Cc1cc(C(=O)NNCc2ccccc2)no1 |  | -7.86% [at 21.2 µM]
11 | CC1(C)S[C@@H]2[C@H](NC(=O)Cc3ccccc3)C(=O)N2[C@H]1C(=O)O |  | -15.5%
12 | CC(=O)OCC(=O)[C@@]1(O)CC[C@H]2[C@@H]3C[C@H](C)C4=CC(=O)C=C[C@]4(C)[C@H]3[C@@H](O)C[C@@]21C |  | -9.25%
13 | CC(Oc1ccccc1)C(=O)N[C@@H]1C(=O)N2[C@@H]1SC(C)(C)[C@@H]2C(=O)O (stereo not given in full) |  | -8.67% [at 21.2 µM]
14 | CC(=O)N(CC(C)C(=O)O)c1c(I)cc(I)c(N)c1I (stereo not given) |  | -18.6% [at 21.2 µM]
15 | C=C(NC(=O)C(=C)NC(=O)c1csc(C2=N[C@@H]3c4csc(n4)[C@H]4NC(=O)c5csc(n5)[C@H]([C@](C)(O)[C@@H](C)O)NC(=O)[C@H]5CSC(=N5)C(=CC)NC(=O)C([C@@H](C)O)NC(=O)c5csc(n5)[C@]3(CC2)NC(=O)[C@H](C)NC(=O)C(=C)NC(=O)[C@H](C)NC(=O)C([C@@H](C)CC)NC2C=Cc3c([C@H](C)O)cc(nc3C2O)C(=O)O[C@@H]4C)n1)C(N)=O (stereo not given in full) |  | -2.92% [at 21.2 µM]
16 | CC(NNC(=O)c1ccccc1)c1ccccc1 (stereo not given) |  | -9.8%
17 | C/C1=C2N=C(/C=C3N=C(/C(C)=C4\[N-][C@@](C)([C@@H]5N=C1[C@](C)(CCC(=O)NCC(C)OP(=O)(O)O[C@H]1[C@@H](O)[C@@H](n6cnc7cc(C)c(C)cc76)O[C@@H]1CO)[C@H]5CC(N)=O)[C@@](C)(CC(N)=O)[C@@H]4CCC(N)=O)[C@@](C)(CC(N)=O)[C@@H]\3CCC(N)=O)C(C)(C)[C@@H]/2CCC(N)=O.CC(=O)O.[Co] (stereo not given in full) |  | -25.4%
18 | COC(=O)C1=C(C#N)NC(C)=C(C(=O)OC(C)C)C1c1cccc([N+](=O)[O-])c1 (stereo not given) |  | -15.7%
19 | CCCCC(C)(O)C/C=C/[C@H]1[C@H](O)CC(=O)[C@@H]1CCCCCCC(=O)OC (stereo not given in full) |  | -4.24%
20 | CCOC(=O)C1=C(C)NC(C)=C(C(=O)OCC)C1c1ccccc1C=CC(=O)OC(C)(C)C | 20 µM (active) | 
21 | OCCO[C@@H]1[C@@H](O)[C@H](O)[C@@H](CO)O[C@@H]1O |  | -3.4%
22 | CO[C@@H]1[C@@H](O[C@@H]2O[C@H](C)[C@@H](O[C@H]3C[C@@](C)(O)[C@@H](O)[C@H](C)O3)[C@H](N(C)C)[C@H]2O)[C@@H](CC=O)C[C@@H](C)[C@@H](O[C@@H]2CC[C@H](N(C)C)[C@@H](C)O2)/C=C/C=C/C[C@@H](C)OC(=O)C[C@H]1O |  | -18.7% [at 21.2 µM]
23 | COC(=O)[C@H]1[C@H]2C[C@@H]3c4[nH]c5ccccc5c4CCN3C[C@H]2C[C@@H](OC(=O)c2cc(OC)c(OC)c(OC)c2)[C@@H]1OC |  | -27.9%
24 | O=C(O)CCC(=O)C(=O)O |  | -11%
25 | COc1ccc(C[C@@H](C)NC[C@H](O)c2ccc(O)c(NC=O)c2)cc1 |  | -21.8%
26 | CNC(C)[C@@H]1CC[C@@H](N)[C@@H](O[C@H]2[C@H](O)[C@@H](O[C@H]3OC[C@](C)(O)[C@H](NC)[C@H]3O)[C@H](N)C[C@@H]2N)O1 (stereo not given in full) |  | -11.5% [at 21.2 µM]
27 | CN1C(=O)CN2CCc3ccccc3C2c2cc(Cl)ccc21 (stereo not given) |  | -25.4%

Molecular target: Nuclear receptor subfamily 1 group I member 2 (Rattus norvegicus) (UniProt Q9R1A7)
Assay: qHTS assay for small molecule activators of the rat pregnane X receptor (rPXR) signaling pathway (AID 651751; call rule not given here; note: 0% is about no effect)
Conditions: rPXR reporter cells, luciferase (One-Glo), 24 h

Nuclear receptor subfamily 1 group I member 2 (Rattus norvegicus), sequence (Q9R1A7 whole entry, looked up): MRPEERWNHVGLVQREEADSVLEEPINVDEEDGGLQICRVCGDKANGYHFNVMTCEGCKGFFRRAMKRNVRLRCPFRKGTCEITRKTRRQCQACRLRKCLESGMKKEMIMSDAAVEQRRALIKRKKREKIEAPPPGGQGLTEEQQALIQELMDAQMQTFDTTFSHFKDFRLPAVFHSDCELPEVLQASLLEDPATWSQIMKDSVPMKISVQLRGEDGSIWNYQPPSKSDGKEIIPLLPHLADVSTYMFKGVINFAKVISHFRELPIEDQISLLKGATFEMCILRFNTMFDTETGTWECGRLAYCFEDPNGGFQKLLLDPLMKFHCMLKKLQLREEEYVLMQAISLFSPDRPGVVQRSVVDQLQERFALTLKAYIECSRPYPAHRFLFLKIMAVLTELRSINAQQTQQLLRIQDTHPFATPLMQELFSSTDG

Row | Compound | max response
28 | O=C(O)CN(CCN(CC(=O)O)CC(=O)O)CC(=O)O | 0.191% and 7.12%
29 | CCCCCCCC(=O)O | 2.58% and -1.34%
30 | CC1=CCC(C(C)(C)O)CC1 (stereo not given) | -0.27%
31 | CC(O)CO (stereo not given) | -2.73% and 0.891%
32 | IC(I)I | 0.127% and 1.54%
33 | O=C(O)CCC(=O)C(=O)O | 0.868%

Test system: not listed separately
Assay: qHTS assay for small molecule activators of the human pregnane X receptor (PXR) signaling pathway (AID 720659; call rule not given here; note: 0% is about no effect)
Conditions: DPX-2 HepG2 CYP3A4-luciferase, 24 h; series mostly up to 92.3 µM; activation: at the top concentration

Row | Compound | activation | outcome
34 | Nc1ccn([C@H]2CS[C@@H](CO)O2)c(=O)n1 | -4.36% | 
35 | CCOC(C)=O | -12.9% | 
36 | CCCCCCCC(=O)O |  | inactive
37 | CC1=CCC(C(C)(C)O)CC1 (stereo not given) | 4.26% | 
38 | CC(O)CO (stereo not given) |  | inactive
39 | IC(I)I |  | inactive
40 | O=C(O)CCC(=O)C(=O)O | -9.2% | 
